{"source": "PubChem BioAssay (Tox21)", "note": "Results filed as inconclusive are left out. Active and inactive are the calls of the source. The call rests on the fitted dose curve; in most records, active means well fitted cell-killing curve with a large enough effect in the repeat runs; inconclusive means weak or mixed curves, or effect the other way; inactive means no such curve, though single readings can be large or run the other way. On the % scale 0 is the no-effect control and ±100 the full control effect.", "data": [{"assay": "qHTS assay to identify small molecule antagonists of the glucocorticoid receptor (GR) signaling pathway - cell viability counter screen (AID 720693); further: nearly all actives have a fitted effect of over 55% in size", "conditions": "GR-bla HeLa viability, CellTiter-Glo luminescence, 18 h, with 5 nM dexamethasone present; series mostly up to 58.5 µM; viability change, negative = cytotoxic: at the top concentration", "values": [{"molecule": "C[C@@H]1CN(c2c(F)c(N)c3c(=O)c(C(=O)O)cn(C4CC4)c3c2F)C[C@H](C)N1", "viability change, negative = cytotoxic": "-0.657% (inactive)"}, {"molecule": "CC1(C)C(=O)N(Cl)C(=O)N1Br", "viability change, negative = cytotoxic": "-3.51% (inactive)"}, {"molecule": "CCCCCCC", "viability change, negative = cytotoxic": "-0.464% [at 78.9 µM] (inactive)"}, {"molecule": "CCC/C=C/CO", "viability change, negative = cytotoxic": "12.1% (inactive)"}, {"molecule": "CCOC(=O)c1ccccc1O", "outcome": "inactive"}, {"molecule": "Cc1ccc([N+](=O)[O-])cc1Cl", "viability change, negative = cytotoxic": "-3.62% [at 78.9 µM] (inactive)"}, {"molecule": "OCCN1CCN(CCO)CC1", "viability change, negative = cytotoxic": "11.7% [at 78.9 µM] (inactive)"}, {"molecule": "COc1ccccc1OCC(O)COC(N)=O", "note": "(stereo unspecified)", "viability change, negative = cytotoxic": "-8.48% [at 27 µM] (inactive)"}, {"molecule": "C=O", "outcome": "inactive"}, {"molecule": "CC/C=C\\CCOC(=O)CCCCC", "viability change, negative = cytotoxic": "4.68% (inactive)"}, {"molecule": "CCOc1ccc(NC(N)=O)cc1", "viability change, negative = cytotoxic": "-2.73% (inactive)"}, {"molecule": "Clc1cccc(-c2cc(Cl)cc(Cl)c2)c1", "viability change, negative = cytotoxic": "1.28% (inactive)"}, {"molecule": "CC1=CC(=O)CC(C)(C)C1=O", "viability change, negative = cytotoxic": "4.96% [at 78.9 µM] (inactive)"}, {"molecule": "CN(CC1(C)CCCO1)S(=O)(=O)c1ccc(Cl)c(S(N)(=O)=O)c1", "note": "(stereo unspecified)", "viability change, negative = cytotoxic": "-0.299% (inactive)"}, {"molecule": "C=CCCCCCCCCO", "viability change, negative = cytotoxic": "17.6% (inactive)"}, {"molecule": "CC1=NN(c2cc(Cl)c(S(=O)(=O)O)cc2Cl)C(=O)C1N=Nc1ccc(S(=O)(=O)O)cc1", "note": "(stereo unspecified)", "viability change, negative = cytotoxic": "10.8% (inactive)"}, {"molecule": "O=C(O)C(=O)Cc1c[nH]c2ccccc12", "viability change, negative = cytotoxic": "9.27% (inactive)"}, {"molecule": "CS(=O)(=O)c1ccc([C@@H](O)[C@@H](CF)NC(=O)C(Cl)Cl)cc1", "viability change, negative = cytotoxic": "1.41% [at 27 µM] (inactive)"}, {"molecule": "COc1ccc2nc(NC(=O)Nc3ccccc3)sc2c1", "viability change, negative = cytotoxic": "-12.4% (inactive)"}, {"molecule": "O=c1oc2c(O)c(O)cc3c(=O)oc4c(O)c(O)cc1c4c23", "viability change, negative = cytotoxic": "1.87% (inactive)"}, {"molecule": "CCC(=O)Nc1ccc(O)cc1", "viability change, negative = cytotoxic": "11.7% (inactive)"}, {"molecule": "Cc1nnc(SCC2=C(C(=O)O)N3C(=O)[C@@H](NC(=O)Cn4cnnn4)[C@H]3SC2)s1", "viability change, negative = cytotoxic": "7.91% (inactive)"}, {"molecule": "Cc1ccc([N+](=O)[O-])c(N)c1", "viability change, negative = cytotoxic": "10.4% (inactive)"}, {"molecule": "CCCOCCC", "viability change, negative = cytotoxic": "4.12% (inactive)"}, {"molecule": "C=CC1CO1", "note": "(stereo unspecified)", "viability change, negative = cytotoxic": "7.89% [at 78.9 µM] (inactive)"}, {"molecule": "Cc1ccc(C(C)C)cc1O", "viability change, negative = cytotoxic": "5.36% (inactive)"}, {"molecule": "O=C1CCCCCCCCCCC(=O)OCCO1", "viability change, negative = cytotoxic": "22.4% (inactive)"}, {"molecule": "COc1cc(Cl)ccc1Cl", "viability change, negative = cytotoxic": "-0.282% [at 78.9 µM] (inactive)"}, {"molecule": "CCNCCO", "viability change, negative = cytotoxic": "6.73% (inactive)"}, {"molecule": "CCc1nnc(NS(=O)(=O)c2ccc(N)cc2)s1", "viability change, negative = cytotoxic": "13.2% (inactive)"}, {"molecule": "FC(F)(F)c1ccccc1", "viability change, negative = cytotoxic": "7.81% (inactive)"}, {"molecule": "CC(C)OC(C)C", "viability change, negative = cytotoxic": "-8.19% [at 78.9 µM] (inactive)"}, {"molecule": "ClC(Cl)Cl", "outcome": "inactive"}, {"molecule": "CCCN(CCC)C(=O)C(CCC(=O)O)NC(=O)c1ccccc1", "note": "(stereo unspecified)", "viability change, negative = cytotoxic": "15.7% (inactive)"}, {"molecule": "CC1(C)O[C@@H]2C[C@H]3[C@@H]4CCC5=CC(=O)CC[C@]5(C)[C@@]4(F)[C@@H](O)C[C@]3(C)[C@]2(C(=O)CCl)O1", "viability change, negative = cytotoxic": "-0.596% [at 27 µM] (inactive)"}, {"molecule": "O=C(O[C@@H](C(=O)O)[C@@H](OC(=O)c1ccccc1)C(=O)O)c1ccccc1", "viability change, negative = cytotoxic": "-1.04% [at 78.9 µM] (inactive)"}]}]}
